The term viability denotes a read-out of living cells in per cent, often relative to untreated cells.

A short description of this assay: MRP-overexpressing cell chemosensitization – dose response (AID 741). The conditions noted are these: MRP-overexpressing cells, viability with/without cytotoxic drug; slope difference: measured here: slope difference tox minus reversal, stronger effect = higher value; toxicity enhancement factor: stronger effect = higher value; viability: measured here: viability series, compound alone, at 10 µM, stronger effect = lower value.

Records with an inconclusive call do not appear. Activity calls are given as the source filed them. No stated cut-off is given here; in the data, active means toxicity enhancement factor above about 0.054; inconclusive means between about 0.00067 and that limit; inactive means weaker than that.

Turning to `CCCCCC(O)c1cccc(OCc2ccc3ccccc3n2)c1` (configuration not stated), the slope difference is -0.009, the toxicity enhancement factor was -0.0001 (inactive) and the viability was 102%.
For `COC(=O)C(C)Sc1nnc2n(-c3cccc(C)c3)c(=O)c3c4c(sc3n12)CCCC4` (configuration not stated), the slope difference amounted to 2.9, the toxicity enhancement factor was 0.061 (active) and the viability is 85.9%.
`COC(=O)c1ccccc1NC(=O)c1cccs1`: the slope difference was -0.205, the toxicity enhancement factor was -0.0023 (inactive) and the viability came to 87.5%.
The matching figures for `CCN(C(=O)c1cn(C)c(=O)c2cc(OC)c(OC)cc12)c1cc(OC)ccc1OC`: 4.18, 0.129 (active) and 77.9%.
In the case of `COc1ccc(Cl)cc1C(=O)Nc1ccccc1N1CCN(C(=O)C(C)C)CC1`, the slope difference is -0.352, the toxicity enhancement factor is -0.0048 (inactive) and the viability was 75.7%.
For the molecule `CCCNS(=O)(=O)c1ccc(NC(=O)c2ccccn2)cc1`, the slope difference was -0.0969, the toxicity enhancement factor is -0.001 (inactive) and the viability is 99.5%.
On to `Cn1c(=O)c2c(nc(NC3CCCCC3)n2CC(O)COc2ccccc2)n(C)c1=O` (configuration not stated), for which the slope difference was -0.557, the toxicity enhancement factor is -0.0085 (inactive) and the viability was 68.8%.
In the case of `COc1ccc(N2C(=O)C(Cl)=C(N3CCCC3)C2=O)cc1`, the slope difference was -0.145, the toxicity enhancement factor was -0.0016 (inactive) and the viability came to 91.8%.
Consider `COc1ccc(C)cc1-n1c(N)c(C#N)c(C#N)c1-c1ccc(OC)c(OC)c1OC`, for which the slope difference worked out at 2.33, the toxicity enhancement factor was 0.077 (active) and the viability was found to be 61.5%.
Consider `CCOc1nc2c(c(=O)n(C)c(=O)n2C)n1Cc1ccccc1Cl`, for which the slope difference is -0.531, the toxicity enhancement factor is -0.0077 (inactive) and the viability was 71%.
Regarding `Cc1oncc1C(=O)Nc1ccc(C(F)(F)F)cc1`, the slope difference was -0.34, the toxicity enhancement factor was -0.0035 (inactive) and the viability turned out to be 96.5%.
On to `Cn1ccnc1-c1nc2ccccc2[nH]c1=O`, for which the slope difference was -0.138, the toxicity enhancement factor is -0.0015 (inactive) and the viability worked out at 92.3%.
In the same order, the values of `CC(Cc1ccc(O)c(O)c1)C(C)Cc1ccc(O)c(O)c1` (configuration not stated) are -0.864, -0.009 (inactive) and 86.2%.
On to `C=CCSc1nnc2n(CCc3ccccc3)c(=O)c3c4c(sc3n12)COC(C)(C)C4`, for which the slope difference was 3.35, the toxicity enhancement factor is 0.116 (active) and the viability is 71%.
With `O=C(Cc1cccs1)N1CCC(c2nc3c(nnn3Cc3ccccc3Cl)c(=O)[nH]2)CC1`, the slope difference was -0.454, the toxicity enhancement factor is -0.0052 (inactive) and the viability is 82.5%.
Take `C=CCOc1nc2c(c(=O)n(C)c(=O)n2C)n1Cc1c(Cl)cccc1Cl`: the slope difference was -0.654, the toxicity enhancement factor is -0.0108 (inactive) and the viability was 63.6%.
As to `COc1ccc(N2C(N)=C(C#N)C(c3cccnc3)C3=C2CC(C)(C)CC3=O)cc1` (configuration not stated), the slope difference came out at 2.07, the toxicity enhancement factor was 0.0615 (active) and the viability amounted to 63%.
Consider `N#Cc1ccc(CSc2nnc(-c3cccs3)n2-c2ccccc2)cc1`, for which the slope difference was -0.904, the toxicity enhancement factor was -0.0117 (inactive) and the viability is 79%.
Regarding `CC(C)Cc1ccc(C(C)C(=O)O)cc1` (configuration not stated), the slope difference was -0.62, the toxicity enhancement factor is -0.0059 (inactive) and the viability turned out to be 93.7%.
The matching figures for `c1ccc2sc(N3CN(CCN4CCOCC4)CN(c4nc5ccccc5s4)C3)nc2c1`: -1.81, -0.0158 (inactive) and 104%.
Regarding `c1ccc(-c2nc(N3CCOCC3)c3ccccc3n2)nc1`, the slope difference is -2.79, the toxicity enhancement factor was -0.0278 (inactive) and the viability was found to be 87%.
As for `COC(=O)Nc1ccc(S(=O)(=O)N2c3ccccc3CCC2C)cc1` (configuration not stated), the slope difference is -2.95, the toxicity enhancement factor was -0.0581 (inactive) and the viability is 20.1%.
In the case of `O=C(CSc1nnnn1-c1ccccc1)N1CCc2ccccc21`, the slope difference is -1.04, the toxicity enhancement factor was -0.0102 (inactive) and the viability was determined as 85.8%.
As for `O=C(NCCCn1ccnc1)c1sc2cccc(F)c2c1Cl`, the slope difference is -0.0975, the toxicity enhancement factor is -0.001 (inactive) and the viability amounted to 96.9%.
The matching figures for `CCOC(=O)N1CCC(Nc2c(Nc3cccc(CC)c3)c(=O)c2=O)CC1`: 5.23, 0.268 (active) and 73.6%.
Take `CCCN1C2=C(C(=O)CC(C)(C)C2)C(c2ccc(F)cc2)C2=C1c1ccccc1C2=O` (configuration not stated): the slope difference is 3.28, the toxicity enhancement factor was 0.126 (active) and the viability is 64.6%.
Regarding `CC1(C)CC(=O)C2=C(C1)N(c1ccccc1)C(N)=C(C#N)C2c1ccccc1` (configuration not stated), the slope difference came to 3.21, the toxicity enhancement factor is 0.108 (active) and the viability amounted to 73.3%.
As to `COc1ccc(NC(=O)C2C3C=CC(C3)C2C(=O)NCc2ccccn2)c(OC)c1` (configuration not stated), the slope difference is -1.73, the toxicity enhancement factor is -0.0167 (inactive) and the viability stood at 88.7%.
`CCc1cccc2c3c([nH]c12)C(CC)(CC(=O)O)OCC3` (configuration not stated): the slope difference is -0.174, the toxicity enhancement factor was -0.0019 (inactive) and the viability turned out to be 92.5%.
In the case of `CCOC(=O)Nc1ccc(S(=O)(=O)Nc2nccc(C)n2)cc1`, the slope difference is -0.237, the toxicity enhancement factor was -0.0025 (inactive) and the viability is 97.4%.
Consider `Cc1nc(C)c(C)nc1C`, for which the slope difference is -0.412, the toxicity enhancement factor is -0.004 (inactive) and the viability was found to be 98.8%.
`COc1ccc(C(c2nnnn2C(C)(C)C)N2CCN(c3nc4ccccc4s3)CC2)cc1OC` (configuration not stated): the slope difference is -1.39, the toxicity enhancement factor is -0.0199 (inactive) and the viability was 71.9%.
Turning to `Cc1ccc(-n2ncc3c(N4CCN(c5ccccc5)CC4)ncnc32)c(C)c1`, the slope difference is -1.27, the toxicity enhancement factor is -0.037 (inactive) and the viability came out at 27.4%.
In the same order, the values of `Cc1ccc(N2C(N)=C(C#N)C(c3cccnc3)C3=C2CC(C)(C)CC3=O)cc1` (configuration not stated) are 2.48, 0.0915 (active) and 57.5%.
